# Measurements: PubChem BioAssay AID651812 (National Center for Advancing Translational Sciences (NCATS), 2012)
# The campaign covered roughly 2,100 compounds. About 650 (31%) were called active. Another 16% or so got no clear call; they are omitted. Some of the results follow. A number with no mark means an inactive call. Calls follow the shape of the dose curve; as a rule, active = well fitted inhibition curve with a large enough effect; inconclusive = small, poorly fitted or top-dose-only effect; inactive = flat fitted curve, though single readings scatter.
# Assay: qHTS for inhibitors of Vif-A3G interactions: Cherry picks; also: nearly all actives have a fitted effect of over 80% in size; as to activity, negative = fluorescence increase: % of control where 0% means no effect
# Conditions: HeLa A3G-eYFP + Vif (tagged APOBEC3G with the HIV-1 protein that degrades it), 24 h; Potency: eYFP fluorescence increase; series mostly up to 36.9 µM; activity, negative = fluorescence increase: at the top concentration
# Procedure, shortened: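 HeLa cells stably expressing A3G-eYFP and Vif, cultured overnight then exposed to compounds at several concentrations for 24 hours at 37 C, 5% CO2; cellular yellow fluorescence (488 nm ex, 500-530 nm em) imaged on Acumen, MG132 positive control.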
# Potency is read from the fitted curve at half-maximal effect.
Compound,"activity, negative = fluorescence increase",Potency
O=C(Oc1ccc(Cl)c2cccnc12)c1ccco1,1.78%,–
C/C(=N\NC(=O)c1cc(C)nc2ccccc12)c1ccncc1,-2.34%,–
COc1cc(/C=C2\SC(=Nc3cccnc3)NC2=O)cc(OC)c1OC,-29.3% [at 46.1 µM],–
CC(=O)c1ccc2cccc3c2c1N=CN3C,–,15.8 µM (active)
CCN(CC)c1ccc2c(cc1=O)[C@@H](NC)CCc1cc(OC)c(OC)c(OC)c1-2,-19.2%,–
O=C(NCc1cccc(C(F)(F)F)c1)c1cccc2c1C(=O)c1ccc(N3CCC(Cc4ccccc4)CC3)cc1S2(=O)=O,–,18.4 µM (active)
CCCn1c(CN2CCN(C(=O)OCC)CC2)nc2cc(NC(=O)C(C)C)ccc21,0.103%,–
CCN(CC)c1nc2cc(OC)ccc2cc1C#N,6.08% [at 46.1 µM],–
CC(C)CN(CC(C)C)c1ccc(/C=C/c2ccnc3ccccc23)cc1,–,23.1 µM (active)
CN(Cc1cnn(Cc2ccccc2)c1)C(=O)c1cccc(S(=O)(=O)N2CCOCC2)c1,-3.86%,–
CC(C)C1C(=O)N(Cc2cn(CCC3OCCCO3)nn2)CCS(=O)(=O)N1Cc1ccc(-c2cccc(CO)c2)cc1 (stereo not drawn),-11.4%,–
O=C(Nc1nc2c(F)cccc2s1)c1ccc([N+](=O)[O-])o1,-7.65% [at 46.1 µM],–
CCC(=Nc1ccccc1O)C1=C(O)CC(c2ccccc2)CC1=O (stereo not drawn),-3.16%,–
C/C(CC(=O)NCc1ccc(Cl)cc1)=N\NC(=O)COc1ccc(C)cc1Br,-1.44%,–
COc1cc(C2Oc3ccccc3C=C2[N+](=O)[O-])cc(OC)c1OC (stereo not drawn),0.838%,–
Cc1nc(CSc2nsc(/C=C/N(C)C)c2C#N)cs1,-3.04%,–
COc1ccc2oc(=Nc3ccccc3)c(-c3nc4ccccc4[nH]3)cc2c1,-27.4% [at 46.1 µM],–
NC(=O)c1cccc(-c2ccnc3c2CC(C(=O)NCc2ccco2)O3)c1 (stereo not drawn),-1.78%,–
Cc1cc(/C=C2\SC(=S)N(C)C2=O)c(C)n1-c1ccccc1O,–,23.1 µM (active)
Cc1cccc(Nc2nc(N)nc(-c3oc4ccccc4c3C)n2)c1,1.73%,–
CCC(=O)Nc1ccccc1-c1nc2ccccc2n(C(C)C(=O)Nc2ccc(OC)cc2)c1=O (stereo not drawn),–,18.4 µM (active)
CCOC(=O)/C(C#N)=C\C=C1C=CN(C)C=C1,–,8.2 µM (active)
Cc1[nH][nH]c(=O)c1C(c1c(C)[nH][nH]c1=O)c1cn(Cc2ccccc2Cl)c2ccccc12,-10.2%,–
COc1ccccc1C(=O)N1CCN(c2cccc(Cl)c2)CC1,-4.75%,–

Compound,"activity, negative = fluorescence increase",Potency
CC(/C=N/NC(=O)c1cc(-c2ccc(C)s2)[nH]n1)=C\c1ccccc1,-1.03%,–
CCCN1C(=O)/C(=C\C=C2\N(CC)c3ccccc3C2(C)C)SC1=S,–,3.26 µM (active)
Cn1cc(/C=C2\SC(=O)N(c3ccccc3)C2=O)c2ccccc21,–,20.6 µM (active)
COC(=O)[C@@H]1Cc2c([nH]c3ccccc23)C(C)(C)N1C(=O)CCl,-4.24%,–
COc1ccccc1N1C(=O)C2C(C(=O)c3ccccc3)=NN(c3ccc(C)cc3)C2C1=O (stereo not drawn),-26.3%,–
O=c1[nH]c2cc(Br)cnc2nc1/C=C(\O)c1ccc(F)cc1,–,13 µM (active)
O=C(c1ccccc1)C(CN1CCCCC1)c1ccccc1 (stereo not drawn),-1.48%,–
N=C1S/C(=C\c2ccc(-c3cccc(Cl)c3)o2)C(=O)N1c1nccs1,–,20.6 µM (active)
Cc1ccc(/C=N/NC(=O)c2ccc3ccccc3c2)s1,-17.8%,–
CCN1/C(=C/c2cccc[n+]2C)Sc2ccc(OC)cc21,–,16.4 µM (active)
O=C1c2cccc3c(N4CCCCC4)ccc(c23)C(=O)N1CCO,–,17.7 µM (active)
O=Nc1ccc(O)c2ncccc12,-6.47%,–
CCS(=O)(=O)N1N=C(c2ccc(C)cc2)CC1c1cc2ccc(OC)cc2nc1Cl (stereo not drawn),-5.93% [at 46.1 µM],–
O=C(Nc1ccccc1-c1nc2ccccc2[nH]1)c1ccc(N2C(=O)CCC2=O)cc1,–,23.1 µM (active)
O=C(Cn1ncc(Cl)c(Cl)c1=O)NCC1CCCCC1,-8.17%,–
CCOc1ccc(NC(=O)/C(C#N)=C/c2ccc(N3CCCC3)c(C)c2)cc1,–,6.51 µM (active)
C(=C\c1ccco1)/C1=NN(c2ccccc2)C(c2ccco2)C1 (stereo not drawn),–,23.1 µM (active)
COc1ccc2[nH]c(C(=O)N/N=C/c3ccc(OC)c(O)c3)cc2c1,-3.2%,–
CC1=NN(c2ccccc2)C(=O)/C1=C/C=C/c1ccccc1,-7.4%,–
CCN(CC)c1ccc2cc(-c3nc4ccccc4n3C)c(=O)oc2c1,–,16.4 µM (active)
COc1ccc2c(c1)c1nc3ccccc3nc1n2CC(=O)OC(C)C,–,3.66 µM (active)
CCOc1ccc(C2CC(c3c(O)c4ccccc4oc3=O)=NN2c2ccccc2)cc1OC (stereo not drawn),–,14.6 µM (active)
O=C1/C(=C/c2c[nH]c3ccccc23)CCC/C1=C\c1c[nH]c2ccccc12,–,18.4 µM (active)
O=C(N/N=C/c1ccc2c(c1)OCO2)c1cc(-c2ccncc2)nc2ccccc12,-7.14%,–
